Compounds without any hit were thinned out: in the full panel of roughly 83,000, 20% have a hit.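 Each cell line was grown in a 96-well plate and treated with one concentration of compound for 48 hours. Values below 10 were considered active.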 Activity calls are given as the source filed them.
What follows are compounds tested on SNB-75 CNS (assay: NCI-60 one-dose screen, 48 h (100 = growth as untreated, 0 = no growth, -100 = all killed)). Conditions: 10 µM unless noted.
`NC(=O)CSSCC(N)=O` was tested, and the growth was 95.2% (inactive).
For `C=C(C)[C@@H]1CC[C@]2(C(=O)N3CCN(C)CC3)CC[C@]3(C)[C@H](CC[C@@H]4[C@@]5(C)CC[C@H](O)C(C)(C)[C@@H]5CC[C@]43C)[C@@H]12`, the growth was -93.2% (active).
With `O=C1Nc2cc(Cl)ccc2/C1=C\c1c(-c2ccc(F)cc2)nc2ccccn12` the growth was -16.9% (active).
`CCc1ccc(-c2cn3ccnc3c(-c3ccc4ncn(Cc5ccccc5)c4c3)n2)cc1` was tested, and the growth was 70.7% (inactive).
In the case of `CCOC(=O)c1cc(C(=O)c2ccc(OC)c(OC)c2)n2ccc(/C=C/c3cc[n+](CC(=O)c4ccc(OC)c(OC)c4)cc3)cc12`, the growth is reported as 79.4% (inactive).
In the case of `COc1cc(/C=C\c2cc(OC)c(OC)c(OC)c2)cc(NC(=O)/C=C/c2cc(OC)c(OC)c(OC)c2)c1OC`, the growth is reported as 51.8% (inactive).
With `CN1C(N2CCN(S(=O)(=O)c3ccccc3)CC2)=NS(=O)(=O)c2ccccc21` the growth was 53.4% (inactive).
`O=C1Nc2ccccc2/C1=C\c1c(-c2ccc(F)cc2)nc2ccccn12` was tested, and the growth was 71.3% (inactive).
In the case of `OCc1cnc2ccccc2c1NC1CCCCCC1`, the growth is reported as 91.4% (inactive).
For `Oc1c(Cl)cc(Cl)c(Cl)c1CNCCNCc1c(O)c(Cl)cc(Cl)c1Cl`, the growth was 51.9% (inactive).
With `CN1[C@@H]2CC[C@H]1/C(=C\c1ccccc1)C(=O)/C2=C/c1ccccc1` the growth was 26.4% (inactive).
With `O=C1c2c(c3c4cccc(F)c4[nH]c3c3ccc4ccccc4c23)C(=O)N1O` the growth was 68.7% (inactive).
With `CN(C)CCC(=O)c1ccc([N+](=O)[O-])cc1` the growth was 90.9% (inactive).

Source: PubChem BioAssay (NCI)
